Bioassay records (PubChem)
MITF primary = blocks human microphthalmia-associated transcription factor; inhibition, % at 2.6 µM; 0.91% of 650,000 active; O75030; AlphaScreen MITF homodimerization, bead proximity signal; in the data active = inhibition above about 50%;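 also: 0% = vehicle wells with protein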
GPR151 activ = activates the human receptor GPR151; Q8TDV0; PathHunter beta-arrestin GPR151 cells, luminescence; activation, % at 11.2 µM; 1% of 650,000 active; in the data active = activation above about 4.9%;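 also: 0% = median of compound wells and 100% = cells with positive control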
FBW7 act = activators of human E3 ligase FBW7; 0.13% of 650,000 active; AlphaScreen FBW7–phospho-cyclin E peptide binding, activator screen; Q969H0; normalized activity (activation), % at 26.1 µM; in the data active = normalized activity above about 1.9%;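 also: purified mutant Fbw7 with reduced substrate affinity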
Target sequence (Q969H0 whole entry, looked up): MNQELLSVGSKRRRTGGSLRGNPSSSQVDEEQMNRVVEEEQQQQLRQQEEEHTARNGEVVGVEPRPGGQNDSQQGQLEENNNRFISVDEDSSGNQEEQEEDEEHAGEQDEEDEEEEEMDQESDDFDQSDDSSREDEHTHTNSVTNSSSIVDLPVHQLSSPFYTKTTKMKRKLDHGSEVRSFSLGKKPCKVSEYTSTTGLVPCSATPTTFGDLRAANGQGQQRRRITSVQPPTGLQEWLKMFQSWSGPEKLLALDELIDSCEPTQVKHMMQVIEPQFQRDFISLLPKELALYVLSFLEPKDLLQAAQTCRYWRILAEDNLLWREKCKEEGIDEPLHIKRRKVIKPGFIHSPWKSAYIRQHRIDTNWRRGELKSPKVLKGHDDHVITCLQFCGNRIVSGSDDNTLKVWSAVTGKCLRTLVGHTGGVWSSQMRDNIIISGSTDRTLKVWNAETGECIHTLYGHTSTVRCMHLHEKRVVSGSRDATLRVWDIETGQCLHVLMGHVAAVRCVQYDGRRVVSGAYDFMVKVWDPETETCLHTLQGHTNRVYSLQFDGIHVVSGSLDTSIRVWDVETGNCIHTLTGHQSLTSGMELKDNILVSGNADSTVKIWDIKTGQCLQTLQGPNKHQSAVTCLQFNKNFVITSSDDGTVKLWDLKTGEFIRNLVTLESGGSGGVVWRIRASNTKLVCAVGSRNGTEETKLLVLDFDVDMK
TEAD-YAP block = TEAD-YAP interaction inhibition; inhibition, % at 9.12 µM; HEK-TIYL cells, TEAD-Gal4/YAP UAS-luciferase luminescence; AID 1259422; 1.4% of 640,000 active; in the data active = inhibition above about 32%;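 also: 0% = median of test compound wells and 100% = reference inhibitor wells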
GPR151 conf act = confirmation of human GPR151 activators; activation, % at 11.2 µM; shares compounds with GPR151 activ; GPR151 PathHunter beta-arrestin cells, luminescence, 90 min; % of EA-reagent control over plate median; 6,700 tested, under 10 active;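 active = mean percent activation across replicates above the confirmation screen cutoff of 4.91%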
GPR119 counter = activates human GPR119 in a GPR151 counter-screen. shares compounds with GPR151 activ. GPR119 PathHunter beta-arrestin cells, luminescence, 90 min; 0 = compound-well median, 100 = enzyme-acceptor control. activation, % at 11.2 µM. 0.3% of 6,700 active;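 active = mean percent activation in the counterscreen above 29.09%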;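 also: counterscreen on off-target GPR119 to flag nonselective hits from the GPR151 activator screen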
Active calls of the source: *; / = not tested or not shown; ! = repeats disagree. A selection: hits, their analogues and other compounds. The true share with any hit is near 3.5%.

SMILES	MITF primary	GPR151 activ	FBW7 act	TEAD-YAP block	GPR151 conf act	GPR119 counter
Cc1nn2cnnc2c(C)c1CCC(=O)O	4	-1	0	4	/	/
Cc1ccc(NC(=O)C2CC(=O)N(c3ccc(F)cc3)C2)c(C)c1 (centres undefined)	3	19*	0	8	0	13
CC(=O)N1CCc2cc(Br)cc(S(=O)(=O)Nc3noc4ccccc34)c21	-17	19*	0	-7	0	-15
COc1ccccc1NS(=O)(=O)c1ccc(Cl)c(C(=O)Nc2ccc(Cl)cc2)c1	6	9.6*	0	9	0	-8
Cc1nc(SCC(O)CCl)c([N+](=O)[O-])[nH]1 (centres undefined)	2	8.5*	0	-3	0	1
CC(C)=C/C(C)=N/Nc1ccc(S(N)(=O)=O)cc1[N+](=O)[O-]	-3	4.9*	0	4	-1	-9
COc1ccccc1NS(=O)(=O)c1cccc(C(F)(F)F)c1	-6	6.8*	0	3	0	10
CC(=O)c1cccc(S(=O)(=O)N2CCC(c3nc4ccc(Cl)cc4[nH]3)CC2)c1	-8	-1	0	19	/	/
CCCCc1nc(SCc2cccnc2)c2c(=O)n(C)c(=O)n(C)c2n1	-10	2	0	8	/	/
Cc1cccc(COc2ccc(Br)cc2/C=C2/NC(=O)NC2=O)c1	21	-1	1	10	/	/
CC(=O)N(/C=C1\Sc2ccccc2C1=O)c1ccc(C(=O)O)cc1	13	-4	0	-5	/	/
CC(O)CCc1nc2ccc([N+](=O)[O-])cc2[nH]1 (centres undefined)	0	5.1*	0	-10	-1	-4
CC(C)N(CCNC(=O)c1cccc(NCCCN2CCCC2=O)c1)C(C)C	3	5.0*	0	-1	-1	5
CCOC(=O)c1cc2sc(Br)cc2n1CC(=O)N1CCOCC1	6	0	0	2	/	/
COc1ccc(OC)c(NC(=O)c2oc3ccccc3c2NC(=O)C2CCCO2)c1 (centres undefined)	5	0	0	0	/	/
CC(C)CCNC(=O)C(Cc1ccccc1)NS(=O)(=O)c1ccc(F)cc1 (centres undefined)	9	4.9*	0	6	-1	-6
NC(=O)NC(=O)COc1ccc(F)cc1Br	3	8.2*	0	-23	0	0
CC(Sc1nc(-c2ccco2)nc2c1c(=O)n(C)c(=O)n2C)C(=O)O (centres undefined)	10	9.6*	0	6	0	12
CCOc1ccc(NC2=CC(=O)C=CC2=O)cc1	26	5.8*	0	8	0	-2
COc1ccccc1N1CCN(C2CCCN(Cc3cccn3-c3cccnc3)C2)CC1 (centres undefined)	4	7.5*	0	4	0	4
CC(C)(C)c1ccc(C(=O)Nc2ccc3oc(-c4ccc(C(C)(C)C)cc4)nc3c2)cc1	9	1	0	-7	/	/
O=C(O)/C=C\C(=O)Nc1ccc(Cl)c(Cl)c1	19	0	0	1	/	/
COc1ccccc1-c1cnn2ccc(Nc3ccc(C)c(NS(C)(=O)=O)c3)nc12	-13	-1	0	4	/	/
CCOc1cccc(C2NC(=O)NC(C)=C2C(=O)OC2CCCCCC2)c1 (centres undefined)	6	5.7*	0	-11	0	3
CCC[C@@H]1NC(=O)[C@@H]2C[C@H](NCc3cc4ccccc4s3)CN2C1=O	10	5.6*	0	1	0	13
SMILES	MITF primary	GPR151 activ	FBW7 act	TEAD-YAP block	GPR151 conf act	GPR119 counter
O=[N+]([O-])c1ccc(Cl)cc1NCCOCC(F)(F)F	10	5.2*	0	7	0	-1
Cc1ccc(-n2c(SCC(=O)Nc3nccs3)nnc2-c2ccccn2)c(C)c1	4	2	0	17	/	/
CCCS(=O)(=O)N1CCN(Cc2ccc(SC)cc2)CC1	44	2	0	13	/	/
CN(C)c1ccc(/C=C2/C(=O)N(c3nc4ccccc4s3)N=C2CSc2ccc(Cl)cc2)cc1	16	0	0	-5	/	/
Cc1c(-c2ccc(Cl)cc2)noc1C1CCN(CCc2ccccc2)CC1	9	8.2*	0	/	2	-1
Cc1ccc(-c2nnc3sc(NC(=O)COc4ccccc4)nn23)cc1	7	1	1	2	/	/
O/N=C/c1cn(-c2ccccc2)nc1-c1ccc(F)cc1	19	6.0*	1	-5	-1	-15
Nn1c(SCC(=O)NC(c2ccccc2)c2ccccc2)nnc1C1CC1	-19	-1	0	12	/	/
COCCCNC(=O)c1ccc2nc(-c3ccc(OC)c(OC)c3)c(-c3ccc(OC)c(OC)c3)nc2c1	0	2	0	-6	/	/
NC(=O)N/N=C\c1cccc([N+](=O)[O-])c1	10	7.6*	0	0	-1	-4
Cc1[nH]c(-c2ccc(F)cc2)cc1C(=O)N1CCOCC1	-8	5.8*	0	-12	0	0
O=C(O)c1cc(S(=O)(=O)NNc2c(F)c(F)cc(F)c2F)ccc1F	-3	1	0	-6	/	/
COc1ccc(-c2noc(N3CCC(C(=O)NCc4ccc5c(c4)OCO5)CC3)n2)cc1	9	7.9*	0	0	0	3
Clc1ccc(Cn2ncc3c(NCCN4CCOCC4)ncnc32)cc1	11	6.7*	0	-4	0	2
O=C1CCCN1CCCNc1nc(NCc2cccnc2)nc2c1ncn2-c1ccsc1	-7	0	0	8	/	/
Cc1ccc(N2C(=O)c3cccc4cc([N+](=O)[O-])cc(c34)C2=O)cc1	19	-1	0	3	/	/
O=C(N/N=C/c1cccc(O)c1)c1ccc(Br)o1	-1	8.3*	0	-25	-4	-31
O=S(=O)(/C=C/c1ccccc1)N1CCN(C/C=C/c2ccccc2)CC1	11	0	0	1	/	/
Oc1ccc(/C=N/N2CCN(Cc3ccccc3)CC2)cc1O	35	0	0	5	/	/
N#Cc1cc2c(cc1C#N)-n1c(-c3ccccc3)nnc1-c1cc3ccccc3cc1O2	5	-1	0	-6	/	/
Nn1cnn2c(SCC(=O)Nc3ccc(S(N)(=O)=O)cc3)nnc12	2	0	0	9	/	/
COc1ccc(-c2noc(CN3CCN(c4ccccc4)CC3C)n2)c(OC)c1OC (centres undefined)	12	4.9*	0	-5	1	6
Cc1ccc(C)c(NC(=O)C(C)n2ncn3cccc3c2=O)c1 (centres undefined)	4	-1	0	3	/	/
Cc1ccc(Nc2nc(N(C)C)nc3c2cnn3C)cc1C	10	6.2*	0	-10	3	9
